Test results: PubChem BioAssay (Tox21)
Results filed as inconclusive are left out. Activity calls are given as the source filed them. Unless noted, calls come from the whole dose curve; as a rule, active = well fitted curve in the direction sought with a large enough effect in the repeat runs; inconclusive = weak or mixed curves; inactive = no such curve, though single readings can be large; an effect the other way counts as inactive or inconclusive.

Columns and labels:
[1] = qHTS RealTime-Glo MT Cell Viability Assay in HEK293 cells - 24 hour (AID 1224886); note: top concentration of the series differs between compounds; nearly all actives have a fitted effect of over 50% in size
How it was run: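 Cells + reagent dispensed (600 cells/well, HEK293) → 5 h at 37 C/5% CO2 → 23 nL compound in DMSO pinned → 40 h at 37 C → luminescence read at 0, 8, 16, 24, 32, 40 h.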

[2] = qHTS RealTime-Glo MT Cell Viability Assay in HEK293 cells - 8 hour (AID 1224887); note: top concentration of the series differs between compounds; nearly all actives have a fitted effect of over 50% in size
How it was run: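 600 cells/well were plated with the nonlytic NanoLuc/prosubstrate reagent, pre-incubated 5 h, then given 23 nL of compound in DMSO. Incubation at 37 C for 40 h, with luminescence from viable-cell-reduced substrate read repeatedly from 0 h.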

[3] = A CellTox Green Cytotoxicity Assay to monitor cytotoxicity in HEK293 cells - 16 hour (AID 1224888); note: nearly all actives have a fitted effect of over 35% in size
How it was run: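 HEK293 cells, 600/well, were preincubated 5 hours and then exposed to compounds at 37 C for up to 40 hours. A cell-impermeant cyanine dye staining dead-cell DNA was read by fluorescence at 0, 8, 16, 24, 32 and 40 h time points.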

[4] = qHTS RealTime-Glo MT Cell Viability Assay in HepG2 cells - 0 hour (AID 1224889); note: nearly all actives have a fitted effect of over 50% in size
How it was run: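 Real-time, nonlytic viability: 600 HepG2 cells/well mixed with NanoLuc enzyme plus prosubstrate; 5 h settle, compound (DMSO) added by pintool; luminescence monitored over 40 h at 37 C.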

[5] = A CellTox Green Cytotoxicity Assay to monitor cytotoxicity in HepG2 cells - 8 hour (AID 1224890); note: nearly all actives have a fitted effect of over 45% in size
How it was run: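 HepG2 cells, 600/well, preincubated 5 h with CellTox Green dye, then exposed to Tox21 compounds in DMSO at 37 C for up to 40 h. Dead-cell DNA fluorescence read at the indicated time point.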

[6] = qHTS assay to identify small molecule antagonists of the estrogen receptor alpha (ER-alpha) signaling pathway using the BG1 cell line in the presence of 0.1 nM 17-beta-estradiol - cell viability counter screen (AID 1259241); note: nearly all actives have a fitted effect of over 40% in size
How it was run: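 VM7Luc4E2, 4,000 cells/well, phenol red-free medium + 10% charcoal-stripped FBS; 24 hr plating; cpd + 0.1 nM E2 final, 22 hr 37C/5% CO2; CellTiter-Fluor 30 min, fluorescence.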

[7] = qHTS assay to identify small molecule HDAC inhibitors - cell viability counter screen (AID 1259365); note: series mostly up to about 92 µM; nearly all actives have a fitted effect of over 50% in size
How it was run: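 Luminescence from CellTiter-Glo, developed 30min at room temperature, reports viability of wild-type HCT-116 cells treated 2hr with compounds at 37 C and 5% CO2 after overnight plating.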

[8] = qHTS assay to identify small molecule agonists of the sonic hedgehog signaling (Shh) pathway - cell viability counter screen (AID 1259366); note: nearly all actives have a fitted effect of over 50% in size
How it was run: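 Cytotoxicity counter screen run in the same wells as the Shh reporter assay. NIH/3T3 cells carrying a Gli1 response element–driven luciferase were treated with DMSO-dissolved compounds for 24hr, and live-cell protease activity was measured with CellTiter-Fluor.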

[9] = qHTS assay to identify small molecule antagonists of the sonic hedgehog signaling (Shh) pathway - cell viability counter screen (AID 1259367); note: nearly all actives have a fitted effect of over 55% in size
How it was run: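 Seed 3T3 Gli1-Luc cells at 2,000 per well; incubate 4 hr; add compound in DMSO, then conditioned medium; incubate at 37C with 5% CO2; add CellTiter-Fluor after 23 hr; read fluorescence 1 hr later.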

[10] = qHTS assay to identify small molecule agonists of the sonic hedgehog signaling (Shh) pathway (AID 1259368; calls by dose curve;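 note: NIH/3T3-derived 3T3Gli1-Luc cells carrying a stable Gli1-driven firefly luciferase reporter; series mostly up to about 92 µM; nearly all actives have a fitted effect of over 15% in size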)
How it was run: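 NIH/3T3-derived 3T3Gli1-Luc cells with stably integrated Gli1-driven firefly luciferase, 2,000 cells/well, compounds added after 4 hr. Incubated 24 hr at 37C, 5% CO2; luminescence read after 30 min with luciferase reagent at room temperature.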

[11] = qHTS assay to identify small molecule antagonists of the sonic hedgehog signaling (Shh) pathway (AID 1259369; calls by dose curve; note: nearly all actives have a fitted effect of over 45% in size)
How it was run: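 NIH/3T3-derived Gli1-Luc reporter cells plated 4 h, dosed with compound, then stimulated with conditioned medium for 24 h at 37 C. Firefly luciferase luminescence read after 30 min with detection reagent at room temperature.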

[12] = qHTS assay to identify small molecule agonists of the androgen receptor (AR) signaling pathway in the presence of an antagonist - cell viability counter screen (AID 1259379);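 note: MDA-kb2 human breast cancer cells carrying an MMTV luciferase reporter; series mostly up to about 92 µM; nearly all actives have a fitted effect of over 25% in size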
How it was run: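 MDA-kb2 cells (MMTV-luciferase, AR/GR), 3,000/well, 5 h attachment, then 3.0 µM nilutamide (final) and compounds at 15 concentrations. Viability by CellTiter-Fluor fluorescence after 16 h at 37 °C, 0% CO2, in the reporter wells.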

[13] = qHTS assay to identify small molecule agonists of the estrogen receptor beta (ER-beta) signaling pathway - cell viability counter screen (AID 1259380); note: nearly all actives have a fitted effect of over 30% in size
How it was run: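 ER-beta-UAS-bla HEK293T cells in medium with 2% charcoal-stripped FBS, pre-incubated 6 hr, then treated 16 hr at 37C. Cytotoxicity read in the same wells by CellTiter-Glo luminescence after 30 min at room temperature.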

[14] = qHTS assay to identify small molecule antagonists of the androgen receptor (AR) signaling pathway using the MDA cell line in the presence of 0.5 nM R1881 - cell viability counter screen (AID 1259242); note: nearly all actives have a fitted effect of over 45% in size
How it was run: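 MDA-kb2 cells (MMTV-luciferase, AR/GR responsive) were treated with compounds plus 0.5 nM R1881 (final) for 16 hr at 37C, 0% CO2. Viability was then read in the same wells as live-cell protease fluorescence (CellTiter-Fluor, 30 min).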

[15] = target: Estrogen receptor (Homo sapiens) (UniProt P03372); assay: qHTS assay to identify small molecule antagonists of the estrogen receptor alpha (ER-alpha) signaling pathway using the BG1 cell line in the presence of 0.1 nM 17-beta-estradiol (AID 1259244); note: nearly all actives have a fitted effect of over 50% in size
Chain of Estrogen receptor (Homo sapiens) (P03372 whole entry, looked up): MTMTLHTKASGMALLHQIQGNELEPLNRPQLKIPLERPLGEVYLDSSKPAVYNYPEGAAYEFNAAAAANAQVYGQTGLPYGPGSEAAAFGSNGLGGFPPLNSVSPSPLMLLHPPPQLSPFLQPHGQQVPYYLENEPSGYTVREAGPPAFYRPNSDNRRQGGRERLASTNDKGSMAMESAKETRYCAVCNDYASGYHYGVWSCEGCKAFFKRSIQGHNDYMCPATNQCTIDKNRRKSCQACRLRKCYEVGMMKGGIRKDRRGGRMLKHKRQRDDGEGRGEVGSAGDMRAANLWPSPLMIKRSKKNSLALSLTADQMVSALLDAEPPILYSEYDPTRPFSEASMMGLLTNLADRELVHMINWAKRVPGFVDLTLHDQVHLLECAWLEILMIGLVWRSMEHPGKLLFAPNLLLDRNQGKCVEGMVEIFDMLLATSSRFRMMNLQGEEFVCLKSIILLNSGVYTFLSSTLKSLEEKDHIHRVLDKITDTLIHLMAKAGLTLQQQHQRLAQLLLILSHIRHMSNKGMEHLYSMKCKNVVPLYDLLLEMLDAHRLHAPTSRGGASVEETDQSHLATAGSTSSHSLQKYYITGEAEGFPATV
How it was run: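 VM7Luc4E2 cells (endogenous full-length ER-alpha, 4×ERE-luciferase), kept 5 days in phenol red-free, charcoal-stripped FBS medium; 4,000 cells/well. Compounds added with 0.1 nM (final) 17beta-estradiol, 22 hr at 37C; luminescence read with ONE-Glo after 30 min.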

[16] = target: Estrogen receptor beta (Homo sapiens) (UniProt Q92731); assay: qHTS assay to identify small molecule agonists of the estrogen receptor beta (ER-beta) signaling pathway (AID 1259377; active = well fitted activation curve with a large enough effect in the signal ratio in the repeat runs, not every such curve was filed as active; the % refers to the signal ratio)
Chain of Estrogen receptor beta (Homo sapiens) (Q92731 whole entry, looked up): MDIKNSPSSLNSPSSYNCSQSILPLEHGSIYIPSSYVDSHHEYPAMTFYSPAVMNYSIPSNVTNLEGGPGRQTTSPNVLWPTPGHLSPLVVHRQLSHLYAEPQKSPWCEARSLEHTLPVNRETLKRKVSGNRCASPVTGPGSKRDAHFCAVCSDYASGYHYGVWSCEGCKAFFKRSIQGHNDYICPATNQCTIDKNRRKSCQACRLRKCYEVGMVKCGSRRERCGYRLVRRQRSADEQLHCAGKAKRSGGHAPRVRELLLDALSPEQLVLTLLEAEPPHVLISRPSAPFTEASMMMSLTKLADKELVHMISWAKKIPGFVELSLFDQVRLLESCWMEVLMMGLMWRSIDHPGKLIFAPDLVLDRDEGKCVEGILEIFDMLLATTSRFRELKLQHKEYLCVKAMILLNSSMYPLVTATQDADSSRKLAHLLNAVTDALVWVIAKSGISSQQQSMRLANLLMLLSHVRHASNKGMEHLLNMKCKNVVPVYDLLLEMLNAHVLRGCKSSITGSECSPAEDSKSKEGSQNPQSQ
How it was run: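 HEK293T ER-beta-UAS-bla; 2% charcoal-stripped FBS; cells pre-incubated 6 hr, compound 16 hr, 37C/5% CO2; LiveBLAzer B/G FRET substrate 2 h RT; fluorescence intensity read.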

[17] = target: Estrogen receptor beta (Homo sapiens) (UniProt Q92731); assay: qHTS assay to identify small molecule antagonists of the estrogen receptor beta (ER-beta) signaling pathway (AID 1259378; active = well fitted inhibition curve with a large enough effect in the signal ratio in the repeat runs, not every such curve was filed as active; the % refers to the signal ratio)
How it was run: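 ER-beta-UAS-bla HEK293T cells in 2% charcoal-stripped FBS medium treated with compound plus 1nM final 17-beta-estradiol for 16 hr at 37C. Beta-lactamase reporter read by FRET substrate fluorescence after 2 hours at room temperature.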

[18] = qHTS assay to identify small molecule HDAC inhibitors (AID 1259364); note: top concentration of the series differs between compounds; nearly all actives have a fitted effect of over 45% in size
How it was run: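 Wild-type HCT-116 cells, plated overnight at 37 C, exposed to compounds 2 hr at 37 C; luminogenic HDAC-Glo substrate then added 30 min at room temperature. Luminescence reports relative endogenous class I/II HDAC activity.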

[19] = target: Androgen receptor (Homo sapiens) (UniProt P10275); assay: qHTS assay to identify small molecule antagonists of the androgen receptor (AR) signaling pathway using the MDA cell line in the presence of 0.5 nM R1881 (AID 1259243); note: nearly all actives have a fitted effect of over 50% in size
Chain of Androgen receptor (Homo sapiens) (P10275 whole entry, looked up): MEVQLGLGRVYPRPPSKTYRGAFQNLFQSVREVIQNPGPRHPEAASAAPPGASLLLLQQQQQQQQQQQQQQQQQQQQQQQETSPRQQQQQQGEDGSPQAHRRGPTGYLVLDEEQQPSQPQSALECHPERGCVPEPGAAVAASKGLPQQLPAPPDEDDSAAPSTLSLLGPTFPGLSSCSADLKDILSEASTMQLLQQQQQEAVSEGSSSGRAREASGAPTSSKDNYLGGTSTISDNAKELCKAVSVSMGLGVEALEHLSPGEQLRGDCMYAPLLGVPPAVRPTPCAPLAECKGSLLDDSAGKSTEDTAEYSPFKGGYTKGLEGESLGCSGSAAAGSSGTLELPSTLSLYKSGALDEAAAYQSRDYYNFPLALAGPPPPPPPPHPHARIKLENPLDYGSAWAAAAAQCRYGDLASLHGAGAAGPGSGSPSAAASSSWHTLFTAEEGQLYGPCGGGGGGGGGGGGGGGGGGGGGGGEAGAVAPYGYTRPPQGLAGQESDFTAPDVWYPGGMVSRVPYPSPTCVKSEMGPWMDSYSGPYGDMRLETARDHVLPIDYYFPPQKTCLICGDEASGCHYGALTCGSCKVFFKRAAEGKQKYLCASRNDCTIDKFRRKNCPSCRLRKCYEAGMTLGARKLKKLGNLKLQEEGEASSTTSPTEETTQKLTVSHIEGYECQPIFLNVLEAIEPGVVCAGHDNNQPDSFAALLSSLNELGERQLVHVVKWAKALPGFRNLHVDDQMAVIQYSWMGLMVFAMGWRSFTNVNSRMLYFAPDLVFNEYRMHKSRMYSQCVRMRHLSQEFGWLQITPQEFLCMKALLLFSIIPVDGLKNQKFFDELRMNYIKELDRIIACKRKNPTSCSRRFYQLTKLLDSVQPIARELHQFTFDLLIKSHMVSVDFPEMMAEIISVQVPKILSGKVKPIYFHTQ
How it was run: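 MDA-kb2 cells (MMTV-luciferase, responsive to AR and GR) at 3,000/well, rested 5 h at 37C, 0% CO2, then given compounds plus 0.5 nM R1881 (final) for 16 hr. Luciferase read with ONE-Glo after 30 min at room temperature.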

[20] = qHTS assay to identify small molecule phospholipidosis (PLD) inducers (AID 1259344; active = well fitted curve in the direction sought with a large enough effect; an effect the other way counts as inactive or inconclusive)
How it was run: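 Quantitative HTS in HepG2: compound plus LipidTOX Red dye for 24 h, paraformaldehyde fixation with Hoechst 33342, widefield high-content imaging; amiodarone as positive and DMSO as negative control.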

Measured: Potency

O=C(O)CONC(=O)c1ccccc1
not listed: [14] | [15] | [16] | [17] | [18] | [19] | [20]
inactive: all other assays above

Cc1c(N)cccc1Cl
not listed: [10] | [11] | [18] | [19] | [20]
inactive: all other assays above

Fc1ccccc1
not listed: [13] | [16] | [17] | [18] | [19] | [20]
inactive: all other assays above

CCOc1cccc(N)c1
not listed: [7] | [10] | [16] | [17] | [19] | [20]
inactive: all other assays above

Cc1cc(-c2ccccc2)nnc1NCCN1CCOCC1
not listed: [7] | [8] | [10] | [16] | [17] | [19] | [20]
inactive: all other assays above

CCCCCCCCCOC(=O)c1ccccc1C(=O)OCCCCCCCCC
not listed: [10] | [14] | [20]
inactive: all other assays above

CC(C)NCC(O)c1ccc2ccccc2c1 (configuration not stated)
not listed: [14] | [15] | [19]
inactive: all other assays above

C=Cc1ccc(C(C)(C)C)cc1
not listed: [7] | [15] | [16] | [17] | [19] | [20]
inactive: all other assays above
